Measurements as given in paper PMC8769072, “Proteome‐scale mapping of binding sites in the unstructured regions of the human proteome” (Molecular Systems Biology, 2022).

The binders below were run against NEDD4 890-928, P46934.
Chain of NEDD4 890-928, P46934 (P46934 890-928): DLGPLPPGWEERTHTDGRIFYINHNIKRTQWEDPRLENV

Selected by phage display, active:
DLPAYTSPTNFPAVLS [ABCA2, Q9BZC7] confidence 3
YLSEGFGYGMPPLYPQ [NFATC4, Q14934] confidence 2
GSPPSYSEALLDQRPA [LDLRAD3, Q86YD5] confidence 3
DKNDYLPLYSSSTKVK [ZNF148, Q9UQR1] confidence 2
ADLPPPYSPTPQGPAQ [CYYR1, Q96J86] confidence 2
PPPQYIHPNSINVDGN [PRDM4, Q9UKN5] confidence 2
LPSYPVAPTSRASPSP [CCDC87, Q9NVE4] confidence 3
LAGGPAVGGLPPYATF [OTUD7B, Q6GQQ9] confidence 2
FLPPYPPQEANRSITS [VPS37A, Q8NEZ2] confidence 3
TSPIADFPAPPPYSAV [SYNPO2, Q9UMS6] confidence 4
QSNADALPPDYSVVRG [LYPD5, Q6UWN5] confidence 2
SEGTDNGDLPSYVSAF [RINT1, Q6NUQ1] confidence 2
TAPPTYTETLSTAPLA [SYNPO, Q8N3V7] confidence 3
SPPDYLQTVSHPEVYR [SH3D21, A4FU49] confidence 3
KPPPYLRNLSSDDANV [UBE2L6, O14933] confidence 2
EDSLPPYKLKLDLTKL [TMEM59L, Q9UK28] confidence 2
DQRLPPYPYSSPSLVL [CRTC2, Q53ET0] confidence 4
NLPVGYPPQYPPTAFQ [PLSCR1, O15162] confidence 2
RLSISLPSYESLTGLD [TMEM51, Q9NW97] confidence 2
ALPEPPPPYEFSASSA [N4BP3, O15049] confidence 3
ALPPYSNAGDLYSEPV [EGR3, Q06889] confidence 2
TSSSLAYPPPPSYPSP [EGR2, P11161] confidence 3
ATTHYHTYLPPPYPGS [RUNX2, Q13950] confidence 2
TAPPPYSPSPNPYQTA [FAM168A, Q92567] confidence 3
NSTPPPYERTRLSPPR [RBM14, Q96PK6] confidence 3
LANVIAPPPPPYTPNP [PROSER1, Q86XN7] confidence 2
MARRYDELPHYPGIVD [MEIS3, Q99687] confidence 3
ASDPPPPYSDFHPNNQ [ABRAXAS2, Q15018] confidence 3
ASERPPTYAELVPRVP [SH2D3A, Q9BRG2] confidence 3

What follows are binders tested against YAP1 169-207, P46937.
Chain of YAP1 169-207, P46937 (P46937 169-207): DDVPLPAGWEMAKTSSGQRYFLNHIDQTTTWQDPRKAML

Selected by phage display, active:
ADLPPPYSPTPQGPAQ [CYYR1, Q96J86] confidence 3
EDSLPPYKLKLDLTKL [TMEM59L, Q9UK28] confidence 4
DQRLPPYPYSSPSLVL [CRTC2, Q53ET0] confidence 3

What follows are binders tested against MAP1LC3B 2-119, Q9GZQ8.

Selected by phage display, active:
EDGYTQLHFDSQSNTR [CLEC7A, Q9BXN2] confidence 2
HDEAWMVLKQVHDTNM [SV2A, Q7L0J3] confidence 3
